Among all 69,000 compounds or so, about 8,600 (12%) showed an effect of 50% or more. Many of the other results were omitted from the sample, so strong results are more common in it than they were.

Our source for the INHIBITION values is ChEMBL document CHEMBL4513216, “Probing the Open Global Health Chemical Diversity Library for Multistage-Active Starting Points for Next-Generation Antimalarials” (ACS Infect Dis, 2020).

For this assay, the system named is Plasmodium berghei. Briefly: Screen against P. berghei liver stage (PbLuc), transformed with Luciferase, at 10uM. The format is functional, HepG2. The following applies: tested at 10 uM.
As to `CCc1ccsc1C(=O)N1CCCN(Cc2nccn2CC)CC1`, the INHIBITION came to 30.65%. Then `CCCc1n[nH]c(C2CN(C(=O)c3ccc(C)[nH]c3=O)CCO2)n1` (centres undefined), with 40.2%; and `CCn1cc2c(n1)CN(S(=O)(=O)c1cn(C)cn1)CC2COC` (centres undefined), with -18.5%; and `CCc1cnc(N)nc1NCCCn1nc(C)nc1C`, with 14.6%.

On to `COc1ccc(C2CCCN2C(=O)NCCNc2ccccn2)cc1` (centres undefined), for which the INHIBITION was determined as -21.2%. The same measure for `CS(=O)(=O)CCSCc1ccc(Br)c(F)c1`: 50.7%. As for `COc1ccc(CNc2c(C)nn(C(C)C)c2C)cc1`, the INHIBITION stood at 69.3%. Then `CCN(CC)c1ccc(CNC(=O)c2cccc(C)n2)cn1`, with 16.2%; and `CN(Cc1ccncc1)C(=O)Nc1cnn(CC2CCCO2)c1` (centres undefined), with -5.53%; and `Cn1nc(CN2CCCC2)c2c1CN(c1cnccn1)CC2`, with 54.8%. For `CC(=O)N(CCc1ccccc1)CC(=O)NC1(C#N)CC1`, the INHIBITION was -3.39%. The same measure for `CNc1cc(N2CCCC2CNCc2ccc(C)o2)ncn1` (centres undefined): -0.448%; for `O=C(NCCCn1cccn1)N1CCCC1c1ccsc1` (centres undefined): 28.6%; for `O=C(Cc1ccccc1)N1CCN(Cc2noc(C3CC3)n2)CC1`: 1.77%.

Regarding `Cc1nc(CN2C(=O)COC3(CCN(C)CC3)C2C)cs1` (centres undefined), the INHIBITION turned out to be 8.03%. Regarding `CN(CC(=O)NS(=O)(=O)c1cccs1)Cc1ccccc1`, the INHIBITION was 32%. The same measure for `Cc1cc(C(=O)NC2=NCCS2)c(C)n1-c1ccccn1`: 42.1%. Consider `O=C(Cc1ccccc1)NCCNC(=O)c1scnc1Cl`, for which the INHIBITION is 46.2%. In the case of `Cc1ncsc1CCC(=O)N1CCCC1c1cccnc1` (centres undefined), the INHIBITION is recorded as -2.79%. The same measure for `O=C(O)c1cnc(OCC2CC2)c(Br)c1`: -4.56%.

For `CNC(=O)c1ccc(C(=O)N2CCCC2c2cnn(C)c2)cn1` (centres undefined), the INHIBITION was determined as 59.4%. Turning to `Cc1ccc(NC(=O)N(C)Cc2cnn(C)c2)c(C)c1`, the INHIBITION is -29.1%.

With `CC(C)c1noc(C2CCN(S(=O)(=O)c3cccs3)CC2)n1`, the INHIBITION is on record as 17.5%. `Cc1nnc(Cn2cc(I)cc(C)c2=O)o1`: the INHIBITION is 22.5%. In the case of `Cc1ccc(CS(=O)(=O)N2Cc3c(CN(C)C)nn(C)c3C2)cc1`, the INHIBITION is 8.6%.

In the case of `CC(C)CCc1cc(C(=O)O)nc2[nH]c(=O)[nH]c(=O)c12`, the INHIBITION turned out to be 2.29%. For the compound `O=C(CCCc1cn[nH]c1)N1C[C@@H](CN2CCCCCC2)[C@@H](CO)C1`, the INHIBITION amounted to 52.2%. `c1cnc(N2CCO[C@H]3CN(CC4CC4)C[C@H]32)nc1`: the INHIBITION came to 35.2%. Then `COCCN1CCN(Cc2cnc(C3(C)CCCCO3)nc2)CC1` (centres undefined), with 3.25%. Then `OC(c1ccccn1)C1CCN(Cc2cc3n(n2)CCCNC3)CC1` (centres undefined), with 51.2%; and `O=C(c1ccnc(-n2cnnc2)c1)N1CCCC2(CCOC2)C1` (centres undefined), with 39.4%; and `COCCN(Cc1nccs1)c1nc2c(s1)c(C)nn2C`, with 22%. `O=C(Nc1cnccn1)[C@H]1COC[C@H]2CN(C3CCCC3)C[C@H]21`: the INHIBITION turned out to be -14.6%.

With `C[C@@H]1C(=O)NC[C@H]2CN(CCc3ccccc3)C[C@H]21`, the INHIBITION was found to be 26.6%.

Take `CN(C)c1ccc(C(=O)NCc2csc(Br)c2)cn1`: the INHIBITION was 1.75%. Then `Cc1ccccc1C(=O)N1CC[C@@H](N(C)C)[C@@H]1Cc1cnn(C)c1`, with 34.6%; and `O=C(CSC1CCCC1)N1CCN(C(=O)C2CC2c2ccccc2)CC1` (centres undefined), with 46.4%.

As to `Cc1nccn1-c1ccc(CNS(=O)(=O)N2CCCC(C)C2)cn1` (centres undefined), the INHIBITION is 37.7%. Regarding `CCS(=O)(=O)c1ccc2oc([C@H]3CCN(Cc4ccccc4)C3)nc2c1`, the INHIBITION is -81.2%.

For `Cc1ccnc(C2CCN(C(=O)c3cnn(C)c3)CC2)n1`, the INHIBITION stood at 50.3%. Then `CC(C)NC(=O)C1CN(C(=O)Nc2ccc(F)cc2)CC12CCOCC2` (centres undefined), with 14.8%; and `COc1ccc(NC(=O)N(C)Cc2ccco2)cn1`, with 0.705%; and `Cc1ccc2c(c1)N(C(=O)c1cc[nH]c(=O)c1)CC(C)O2` (centres undefined), with 19.3%. Turning to `O=c1cccnn1CC1CN(Cc2ccsc2)Cc2nccn2C1` (centres undefined), the INHIBITION came to 40.4%. Turning to `COc1cc(CNc2nc3c(c(=O)[nH]2)CCNC3)cc(OC)c1OC`, the INHIBITION is listed as 57.8%. The same measure for `COc1ccc(C)cc1CNCc1ccc(-n2nc(C)cc2C)nc1`: 18.6%; for `Cc1ccc(CNC(=O)NCc2ccco2)s1`: 10.7%; for `COCCC(=O)N1C[C@H]2CN(Cc3cccc(C)n3)C(=O)[C@H]2C1`: 26.6%. The same measure for `Cc1[nH]c2nc(CNc3ccccc3Cl)nn2c(=O)c1C`: -7.83%.

Turning to `Cc1noc(C)c1CN1CCN(C(C)c2nc(C3CC3)no2)CC1` (centres undefined), the INHIBITION turned out to be 59%. The same measure for `Cc1[nH]c2ccc(CNC(=O)c3ccc(CN4CCCC4)o3)cc2c1C`: 40.3%.

Turning to `Cn1nc(Cn2ccnc2)c2c1CN(c1ncccn1)C2`, the INHIBITION stood at 3.88%.

With `CC(C)COCCC(=O)NCc1cn2cc(Br)ccc2n1`, the INHIBITION is given as 55.1%.

Take `O=c1[nH]nc(C2CC2)n1-c1cccc(Cl)c1`: the INHIBITION worked out at -21.7%.
